Assay results taken from PubChem BioAssay (Tox21).
A number with no mark means an inactive call. Inconclusive results are not listed. Active and inactive are the calls of the source. The call rests on the fitted dose curve; in most records, active means well fitted curve in the direction sought with a large enough effect in the repeat runs; inconclusive means weak or mixed curves; inactive means no such curve, though single readings can be large; an effect the other way counts as inactive or inconclusive.

test system: not listed separately; assay: Caspase-3/7 induction in CHO-K1 cells by small molecules, qHTS assay (AID 1346980); conditions: CHO-K1 caspase-3/7 induction, Caspase-Glo luminescence, 17 h; series mostly up to 92.4 µM; caspase-3/7 activation: at the top concentration; further: nearly all actives have a fitted effect of over 15% in size
Summary of the method: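 Wild-type cells were seeded at 1,500 per well and settled 5 hr at 37 C, 5% CO2, then exposed to DMSO-dissolved compounds for 17 hr. Caspase-Glo 3/7 reagent was added, and luminescence was read after 30min at room temperature.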
On the % scale 0 is the no-effect control and ±100 the full control effect; potency means the concentration at half of the fitted maximal effect.

SMILES | caspase-3/7 activation | Potency
Cc1c(Cl)c(=O)oc2cc(O)ccc12 | -1.23% | –
CCOc1ccc([N+](=O)[O-])cc1 | 6.53% | –
CCCCCCCCOC(=O)c1cc(O)c(O)c(O)c1 | – | 1.54 µM (active)
c1ccc(C[P+](c2ccccc2)(c2ccccc2)c2ccccc2)cc1 | -3.13% | –
C=CCc1cc(S(=O)(=O)c2ccc(O)c(CC=C)c2)ccc1O | 0.373% | –
Nc1cccnc1N | 0.155% | –
c1ccc2cc3c4ccccc4c4ccccc4c3cc2c1 | 6.9% | –
O=S(=O)(c1ccc(OCc2ccccc2)cc1)c1ccccc1O | 0.115% | –
O=C(Nc1ccccc1)c1cc(Cl)ccc1O | -6.26% | –
CN1CCN(CCCN2c3ccccc3Sc3ccc(Cl)cc32)CC1 | 0.615% [at 42.5 µM] | –
c1ccc(-c2ccc(C(c3ccccc3)n3ccnc3)cc2)cc1 (centres undefined) | -1.36% [at 42.5 µM] | –
CCCCCCCC/C=C\CCCCCCCC(=O)N(CCO)CCO | -0.877% | –
O=C1CCC/C=C\CCCCCCCCCC1 | 5.78% | –

test system: not listed separately; assay: Caspase-3/7 induction in HepG2 cells by small molecules, qHTS cell viability counter screen (AID 1346981); conditions: CellTiter-Fluor fluorescence, 17 h; series mostly up to 92.4 µM; activity change, negative = cytotoxicity: at the top concentration; further: nearly all actives have a fitted effect of over 30% in size
Summary of the method: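 Treatment of HepG2 cells with DMSO-delivered compounds ran 16 hr at 37 C following a 5-hr pre-incubation of 2,000 cells/well. CellTiter-Fluor fluorescence, read after 1 hr, served as the viability measure in a qHTS format.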

SMILES | activity change, negative = cytotoxicity [%] | Potency
CC1=C(/C=C/C(C)=C/C=C/C(C)=C\C(=O)O)C(C)(C)CCC1 | -15 | –
CC(=O)[C@]1(O)Cc2c(O)c3c(c(O)c2[C@@H](O[C@H]2C[C@H](N)[C@H](O)[C@H](C)O2)C1)C(=O)c1ccccc1C3=O | – | 11.9 µM (active)
O=C(Cl)c1ccc(Cl)cc1Cl | 5.27 | –
O=C(NCc1ncc(C(F)(F)F)cc1Cl)c1c(Cl)cccc1Cl | -5.6 | –
CC/C(=C(/c1ccc(O)cc1)c1ccc(OCCN(C)C)cc1)c1ccccc1 | – | 28.5 µM (active)
CN[C@H]1CC[C@@H](c2ccc(Cl)c(Cl)c2)c2ccc(S(N)(=O)=O)cc21 | – | 61.1 µM (active)
N#Cc1nc(Cl)c(Cl)c(Cl)c1Cl | – | 43.3 µM (active)
c1ccc(-c2ccccc2-c2ccccc2)cc1 | 3.13 | –
CCCCCCCCCC[N+](C)(CCCCCCCCCC)CCC[Si](OC)(OC)OC | – | 61.1 µM (active)
CN1CCN(c2ccccc2/C=C2\SCCN(c3ccc(Cl)c(Cl)c3)C2=O)CC1 | – | 61.1 µM (active)

target: Nuclear receptor subfamily 1 group I member 2 (Homo sapiens) (UniProt O75469); assay: Human pregnane X receptor (PXR) small molecule agonists, qHTS assay (AID 1346982); conditions: PXR-Luc HepG2, CYP3A4 luciferase reporter, 24 h; series mostly up to 92.4 µM; activation: at the top concentration; further: nearly all actives have a fitted effect of over 35% in size
Summary of the method: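 Stable HepG2 line reporting PXR-mediated CYP3A4 expression via luciferase. Treatment: 24 hr with compounds in DMSO at 37 C. Detection: ONE-Glo luminescence.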

Chain of Nuclear receptor subfamily 1 group I member 2 (Homo sapiens) (O75469 whole entry, looked up): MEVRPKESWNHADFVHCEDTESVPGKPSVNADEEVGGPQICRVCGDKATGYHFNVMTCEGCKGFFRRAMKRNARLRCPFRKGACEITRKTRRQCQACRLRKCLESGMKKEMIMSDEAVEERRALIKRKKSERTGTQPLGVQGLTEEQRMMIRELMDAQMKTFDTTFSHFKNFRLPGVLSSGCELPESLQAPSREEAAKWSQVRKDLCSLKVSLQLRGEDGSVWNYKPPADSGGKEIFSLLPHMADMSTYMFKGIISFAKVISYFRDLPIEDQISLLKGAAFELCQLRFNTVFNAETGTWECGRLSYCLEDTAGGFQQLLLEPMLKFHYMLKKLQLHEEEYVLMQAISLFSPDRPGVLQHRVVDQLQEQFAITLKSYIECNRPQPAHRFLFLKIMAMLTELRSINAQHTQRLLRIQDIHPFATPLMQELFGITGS

SMILES | activation | Potency
CCOc1ccc([N+](=O)[O-])cc1 | 8.42% | –
CC1=C(/C=C/C(C)=C/C=C/C(C)=C\C(=O)O)C(C)(C)CCC1 | – | 34.5 µM (active)
CC(=O)[C@]1(O)Cc2c(O)c3c(c(O)c2[C@@H](O[C@H]2C[C@H](N)[C@H](O)[C@H](C)O2)C1)C(=O)c1ccccc1C3=O | -85.3% [at 42.5 µM] | –
c1ccc2cc3c4ccccc4c4ccccc4c3cc2c1 | – | 4.88 µM (active)
O=S(=O)(c1ccc(OCc2ccccc2)cc1)c1ccccc1O | – | 61.1 µM (active)
O=C(Nc1ccccc1)c1cc(Cl)ccc1O | – | 15.4 µM (active)
O=C(Cl)c1ccc(Cl)cc1Cl | 22.3% | –
c1ccc(-c2ccc(C(c3ccccc3)n3ccnc3)cc2)cc1 (centres undefined) | – | 23.7 µM (active)
O=C(NCc1ncc(C(F)(F)F)cc1Cl)c1c(Cl)cccc1Cl | – | 1.22 µM (active)
CCCCCCCC/C=C\CCCCCCCC(=O)N(CCO)CCO | – | 60.9 µM (active)
CN[C@H]1CC[C@@H](c2ccc(Cl)c(Cl)c2)c2ccc(S(N)(=O)=O)cc21 | -69.9% | –
N#Cc1nc(Cl)c(Cl)c(Cl)c1Cl | – | 9.69 µM (active)
c1ccc(-c2ccccc2-c2ccccc2)cc1 | – | 61.1 µM (active)
CCCCCCCCCC[N+](C)(CCCCCCCCCC)CCC[Si](OC)(OC)OC | -11.3% | –
O=C1CCC/C=C\CCCCCCCCCC1 | – | 30.6 µM (active)
NCc1cccc(C2CCN(C(=O)c3ccc(C#Cc4ccccc4F)o3)CC2)c1 | -26% | –
